Test results reported in PubChem BioAssay AID1063 (University of Pittsburgh Molecular Library Screening Center, 2008).
Screen size: about 200,000 compounds; about 18,000 (9%) were called active. This is one part of a sample in which actives are shown more often than they occur. Values without a mark were called inactive. No stated cut-off is given here; in the data, active means inhibition above about 50%; inactive means the rest. Where a SMILES comes first, the peptide text is derived from it. The star is where a group is joined. Bz = O=C(c1ccccc1)*

Test: antileishmanial activity against promastigotes – primary screen (AID 1063);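 further: promastigotes grown with compound for 44 hours at 28 °C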
Settings: Leishmania major promastigotes, resazurin fluorescence viability; at 10 µM; hits give high values

Structure (SMILES) | inhibition
Cc1ccnc(NC(=O)CCCOc2ccccc2)c1 | -3.55%
CCOc1ccc(NC(=S)NC(=O)/C=C/c2ccc(OC)cc2)c([N+](=O)[O-])c1 | -5.29%
Cc1cccc(N2CCC(NCc3c(C(=O)N4CCCCC4)nc4c(C)cccn34)CC2)c1 | 17.5%
CN(C)c1ccc(C(=S)N2CCN(C(=S)Nc3ccc(Cl)cc3)CC2)cc1 | -3.85%
COC(=O)[C@H](Cc1ccccc1)NC(=O)N1CC(C)OC(C)C1 (stereo not given in full) | 15.6%
CCOC(=O)C1(Cc2ccccc2C(F)(F)F)CCN(C(=O)c2cc(C)n(C)n2)CC1 | 5.02%
c1ccc(C2c3[nH]c4ccccc4c3CCN2Cc2cccn2-c2cccnc2)nc1 (stereo not given) | 0.1%
Cc1ccccc1NC(=O)NNC(=O)OC(C)(C)C | -6.97%
CCN(CCCNC(=O)CCn1c(=O)[nH]c2ccsc2c1=O)c1ccccc1 | -5.73%
CCOC(=O)C1=C(CC)Nc2ccccc2N=C1N | -8.37%
O=[N+]([O-])c1ccc(F)cc1Oc1nc(-c2cccnc2)nc2ccccc12 | 16.9%
Cc1cc(/C=N/NC(N)=O)c(C)n1C1CCCCC1 | 2.71%
Cc1ccc(NC(=O)OCCNC(=O)c2ccncc2)cc1 | 0.55%
Cc1ccnc(NC(=O)c2ccc(NC(=O)c3ccco3)cc2)c1 | -2.95%
CCC(=O)Nc1ccc(Nc2nc(Cl)nc(Nc3ccc(NC(=O)CC)cc3)n2)cc1 | -6.56%
O=[N+]([O-])c1ccccc1/C=N/n1c(COc2ccccc2)n[nH]c1=S | -4.75%
Cc1cc(-c2ccc(/C=N/n3cnnc3)o2)c([N+](=O)[O-])cc1C | 2.14%
CCOC(=O)C1(C)NC(c2ccco2)C2C(=O)N(c3ccccc3)C(=O)C21 (stereo not given) | -8.75%
CS(=O)(=O)N(CC(=O)N1CCN(Cc2ccc3c(c2)OCO3)CC1)c1ccc2c(c1)OCO2 | -5.11%
Cc1cccc(N2CCN(c3ccc(C(N)=O)cc3[N+](=O)[O-])CC2)c1C | 2.25%
Cc1ccccc1-c1n[nH]c(=S)n1C | -18.2%
COc1ccccc1NC(=O)C1=C(C)Nc2nnnn2C1c1cccc(Br)c1 (stereo not given) | 95.7% (active)
Cc1cc(C)c(NC(=O)c2oc3ccccc3c2COc2ccccc2)c(C)c1 | 62.7% (active)
CC(C)n1c(SCC(=O)Nc2ccccc2N2CCCCC2)nc2c1c(=O)n(C)c(=O)n2C | 58.5% (active)

Structure (SMILES) | inhibition
COc1ccc(N2C(=O)C(CC(=O)Nc3ccccc3)N(Cc3ccc(OC)c(OC)c3)C2=O)cc1 (stereo not given) | -5.05%
Cc1[nH]c2ccccc2c1/C=C(/C#N)C(=O)NC(C)C | 16.4%
Cn1cnnc1SCc1nnc(-c2ccccc2Br)o1 | -7.2%
COc1ccc(NC(=O)N2CCCC(c3nc(-c4ccc(F)cc4)no3)C2)cc1 (stereo not given) | -5.76%
COc1ccc(N(CC(=O)NC2CCCC2)C(=O)CS(=O)CC(=O)Nc2ccc3c(c2)OCO3)cc1 (stereo not given) | -10.1%
Cc1nccn1CC(=O)N/N=C/c1ccc(O)c(O)c1 | -6.58%
Cc1ccccc1NC(=O)CNc1ccccc1N1CCCCC1 | 21.9%
CNC(=O)c1ccsc1NC(=O)c1ccc(S(=O)(=O)N2CCc3ccccc32)cc1 | 89.2% (active)
COc1ccc(C)cc1-n1nnnc1SCc1nc2ccccc2c(=O)[nH]1 | 2.27%
O=C(c1ccncc1)N1CCN(c2ccc3ccccc3n2)CC1 | -1.56%
COc1cccc(CNC(=O)Cc2csc(Nc3nc(=S)[nH]c4ccccc34)n2)c1 | 2.33%
CCOC(=O)c1sc(NC(=O)CCN2CCOCC2)c(C(=O)OCC)c1C | 7.86%
Cc1c(NC(=O)CSc2cccc3cccnc23)c(=O)n(-c2ccccc2)n1C | 44.5%
CCn1c(COc2c(C)cccc2C)nnc1SCc1nc2ccccc2c(=O)[nH]1 | 4.15%
CS(=O)(=O)N(Cc1ccc(Cl)cc1)c1ccc(C(=O)NCCSCc2ccco2)cc1 | 53.3% (active)
Clc1cccc(-c2nc(NCC3CCCO3)c3ccccc3n2)c1 (stereo not given) | 76.4% (active)
N#Cc1c(NC(=O)C2CC(Cl)=CCC2C(=O)O)sc2c1CCCCC2 (stereo not given) | -8.36%
O=C(CN1CCOCC1)Nc1c(Cl)cc(Cl)cc1Cl | -3.49%
Cc1ccc(S(=O)(=O)N2CCC(N3CCCCCC3)CC2)cc1 | 95.3% (active)
O=C(NNS(=O)(=O)c1ccc(Cl)cc1)C1CCN(Cc2ccccc2)CC1 | 95.9% (active)
O=C(COC(=O)c1ccccn1)Nc1cccc2ccccc12 | -8.4%
Cc1cccc2c(=O)n3c(nc12)CCCCC3 | -1.77%
Cc1cccc(-n2c(=O)c3c(C)c(C)sc3n(CC(N)=O)c2=O)c1 | 4.25%
Cc1ccc2nc(C)cc(N/N=C/c3ccc(F)cc3)c2c1 | 7.72%

Structure (SMILES) | inhibition
O=C(COc1ccccc1[N+](=O)[O-])NC1CC1 | -4.5%
O=C(NCCCCCCNC(=O)NCc1ccco1)NCc1ccco1 | -3.59%
CC1CC(C)CN(CCC(=O)Nc2ccc3c(c2)CCC3)C1 (stereo not given) | 65.4% (active)
CNC(=S)N1N=C(c2ccccc2)CC1c1ccc(Br)cc1 (stereo not given) | 99.3% (active)
COc1ccc(Cl)cc1C(=O)NNC(=S)NC1CCCC1 | 17.1%
CN1CCN(CCNC(=O)Nc2ccc([N+](=O)[O-])cc2)CC1 | -0.61%
CC(=O)Nc1cc(C(=O)O)ccc1S(=O)(=O)c1ccc(Cl)cc1 | -5.9%
COc1ccc(OCC(O)CNC(=O)Nc2ccc(Cl)cc2)cc1 (stereo not given) | -4.73%
CCC(C)(C)NC(=O)CN(Cc1cccs1)C(=O)CNS(=O)(=O)c1ccc(F)cc1 | -4.43%
OCC1(Cc2ccccc2C(F)(F)F)CCN(Cc2cccc3cnccc23)CC1 | 88.2% (active)
CCN(CC)c1ccc2oc(=O)c(C)nc2c1 | 96.6% (active)
CCN(c1ccccc1)S(=O)(=O)c1cccc(C(=O)O)c1 | -3.46%
CC(CC(=O)C1C(C)C=CCC1(C)C)NNC(N)=O (stereo not given) | -5.44%
O=C(NNC(=O)c1ccccc1[N+](=O)[O-])Nc1ccccc1C(F)(F)F | 0.59%
NC(N)=N/N=C/c1ccc(Cl)c([N+](=O)[O-])c1 | 100% (active)
COc1ccc(/C=N/NC(=O)CNC(=O)c2ccc(S(=O)(=O)N3CCCC3)cc2)c(OC)c1 | 28.7%
Cc1ccc(S(=O)(=O)/N=C(\N)c2ccc(F)cc2)cc1 | -1.71%
CCN(CC)C(=O)C(=O)c1cn(CC(=O)NCc2ccc3c(c2)OCO3)c2ccccc12 | -5.27%
CCOCCCNC(=O)C(NC(=O)c1ccccc1O)c1ccccc1 (stereo not given) | -1.57%
O=C(NCC1COc2ccccc2O1)C1(c2ccccc2)CCCC1 (stereo not given) | 4.71%
COc1ccc(-c2cn3cccnc3n2)cc1 | 10.2%
CN1CCN(CC(=O)C23CC4CC(CC(C4)C2)C3)CC1 | 88.5% (active)
CC(=O)NC1=NN(C(C)=O)C(C)(c2ccc(Cl)s2)S1 (stereo not given) | 37.2%
CSc1ccc(/C=N/N2CCN(Cc3ccccc3Cl)CC2)cc1 | -7.46%

Structure (SMILES) | inhibition
CCOc1ccc(CN(Cc2ccco2)S(=O)(=O)c2ccc(-n3cnnn3)c(OC)c2)cc1 | 95.5% (active)
CCc1ccc(N2CC(O)=C(c3nc4ccccc4c(=O)[nH]3)C2=N)cc1 | -1.01%
O=C(c1ccc(F)cc1)n1cc(C(=S)N2CCOCC2)c2ccccc21 | -2.86%
COc1cccc(CNC(=O)c2n[nH]c3ccccc23)c1 | 6.49%
COc1ccc(NC(C(=O)Nc2cccc(C(C)=O)c2)c2ccccc2)cc1 (stereo not given) | 94.4% (active)
Cc1cc(C)n(-c2ccc3nncn3n2)n1 | -5.45%
C=CCn1c(C)cc(C2=NNC(=NCC)SC2)c1C | 58.5% (active)
Fc1cc(Br)ccc1NC(=S)Nc1cccnc1 | 5.1%
CCOC(=O)C1(CCOc2ccccc2)CCN(C(=O)c2cncs2)CC1 | 6.07%
O=C(COC(=O)c1c2c(nc3ccccc13)CCCC2)c1ccc(Br)s1 | 96.8% (active)
C/C(CC(=O)Nc1cccc(C(F)(F)F)c1)=N\NC(=O)C(=O)NCC(C)C | -8.72%
N#CC1=C(N)OC2=C(C(=O)CCC2)C1C1CC=CCC1 (stereo not given) | 4.1%
O=C(c1cccc(S(=O)(=O)N2CCOCC2)c1)N1CCOCC1 | -2.4%
O=S(=O)(Nc1cc(S(=O)(=O)N2CCOCC2)ccc1N1CCCC1)c1cccs1 | -3.24%
COc1cc(OC)c(/C=N/NC(=O)c2ccc([N+](=O)[O-])cc2)cc1Br | -7.92%
CCOc1ccc(NS(=O)(=O)c2ccc(C)c(C(N)=O)c2)cc1 | -2.88%
Cc1c(NC(=O)CCC2CCCCC2)cc(C(=O)N2CCOCC2)cc1[N+](=O)[O-] | -3.89%
N/C(=N\OC(=O)COc1ccc([N+](=O)[O-])cc1)c1ccc(Br)cc1 | -2.89%
C=CCNC(=S)N1CCN(CCN=Cc2c(C)[nH]n(-c3ccc([N+](=O)[O-])cc3)c2=O)CC1 | -7.1%
O=C(NC(Cc1ccccc1)C(=O)N1CCCC1C(=O)O)c1ccccc1 (stereo not drawn) (Bz-Phe-Pro-OH; configuration not given here) | -8.5%
CSc1ccc(C(=O)C2CCCN(C(=O)c3ccc(C)nc3)C2)cc1 (stereo not given) | -4.42%
CC1CCN(c2ccc([N+](=O)[O-])cc2C(N)=O)CC1 | -3.26%
CS(=O)(=O)N(CC(=O)NCc1ccco1)c1ccc2c(c1)OCO2 | 7.89%
